From PubChem BioAssay
The source made the active and inactive calls.

Legend:
[1] = tested on: Human papillomavirus type 1a protein E7 (residues 44-93); assay: HPV1a E7 fragment binders on microarrays, primary screen, biochemical, small-molecule microarray, residues 44-93, 635 nm fluorescence (AID 1108); conditions: small-molecule microarray binding, fluorescence 635 nm; higher = more signal;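 also: E7 fragment applied at 1 µg/mL in TBST for 1 h at 4 C; score combines spot fluorescence with its signal to noise ratio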
[2] = modulators of HCV replicon luciferase signal, primary screen, HCV replication inhibitor project, Huh7 cells, luciferase reporter (AID 1109); conditions: 48 h, higher = more signal;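 also: huh7 hepatoma cells harbouring a luciferase neomycin HCV replicon reporter; luciferase luminescence as measure of HCV replicon replication; test concentration not given here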
[3] = molecular target: Left-right determination factor 2 (Homo sapiens) (UniProt O00292); assay: LEFTY2 binders on small-molecule microarrays, primary screen, biochemical, small-molecule microarray, 635 nm fluorescence scan (AID 1110); conditions: LEFTY2 binding, higher = more signal
Chain of Left-right determination factor 2 (Homo sapiens) (O00292 whole entry, looked up): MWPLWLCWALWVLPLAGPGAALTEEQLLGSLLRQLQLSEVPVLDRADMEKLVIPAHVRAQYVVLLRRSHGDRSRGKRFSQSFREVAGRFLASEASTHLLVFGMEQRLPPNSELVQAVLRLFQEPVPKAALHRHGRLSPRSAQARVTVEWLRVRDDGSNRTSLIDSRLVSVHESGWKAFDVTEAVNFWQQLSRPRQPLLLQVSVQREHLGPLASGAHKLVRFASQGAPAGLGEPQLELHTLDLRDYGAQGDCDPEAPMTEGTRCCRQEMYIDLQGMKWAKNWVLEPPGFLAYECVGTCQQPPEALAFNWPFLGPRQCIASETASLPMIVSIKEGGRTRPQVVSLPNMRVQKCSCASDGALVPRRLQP

[4] = molecular target: Calmodulin-1 (Homo sapiens) (UniProt P0DP23); assay: CALM1 binders on microarrays, EGTA buffer, profiling panel, biochemical, small-molecule microarray, Cy5-labelled CALM1 (AID 1111); conditions: Cy5-CALM1 binding fluorescence, higher = more signal;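 also: labelled calmodulin applied in Tris saline Tween buffer holding calcium plus EGTA and DTT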
[5] = molecular target: Calmodulin-1 (Homo sapiens) (UniProt P0DP23); assay: calcium-bound CALM1 binders on microarrays, profiling panel, artefact control for SMM control-protein annotation, biochemical, small-molecule microarray, Cy5-labelled CALM1, plus calcium (AID 1112); conditions: Cy5-CALM1 binding fluorescence, higher = more signal;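 also: score merges spot fluorescence with signal to noise from triplicate slides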
[6] = small-molecule microarray binders of probe aWnt5a, primary screen, biochemical, biotinylated probe, 635/667 nm fluorescence (AID 1113); conditions: higher = more signal;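 also: score merges 667 nm fluorescence intensity with signal-to-noise per printed feature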
[7] = small-molecule microarray binders of probe aShh, primary screen, biochemical, biotinylated probe, 635/667 nm fluorescence (AID 1114); conditions: higher = more signal;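 also: probe is biotin-labelled aShh protein from a stem cell growth factor screen; measures binding of labelled protein to compounds printed on the slide; score merges feature fluorescence at 667 nm with signal-to-noise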
[8] = small-molecule microarray binders of probe aNog, primary screen, biochemical, biotinylated probe, 635/667 nm fluorescence (AID 1115); conditions: higher = more signal;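 also: probe is biotinylated aNog protein used at 0.15 µg/mL for 1 h at 4 C; z-score combines 667 nm fluorescence of each spot with its signal to noise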
[9] = molecular target: Torsin-1A-interacting protein 1 (Homo sapiens) (UniProt Q5JTV8); assay: LAP1 binders from COS7 cell lysate, primary screen, small-molecule microarray, 635/667 nm fluorescence (AID 1116); conditions: COS7-hLAP1 lysate binding, 635 nm fluorescence, higher = more signal
Chain of Torsin-1A-interacting protein 1 (Homo sapiens) (Q5JTV8 whole entry, looked up): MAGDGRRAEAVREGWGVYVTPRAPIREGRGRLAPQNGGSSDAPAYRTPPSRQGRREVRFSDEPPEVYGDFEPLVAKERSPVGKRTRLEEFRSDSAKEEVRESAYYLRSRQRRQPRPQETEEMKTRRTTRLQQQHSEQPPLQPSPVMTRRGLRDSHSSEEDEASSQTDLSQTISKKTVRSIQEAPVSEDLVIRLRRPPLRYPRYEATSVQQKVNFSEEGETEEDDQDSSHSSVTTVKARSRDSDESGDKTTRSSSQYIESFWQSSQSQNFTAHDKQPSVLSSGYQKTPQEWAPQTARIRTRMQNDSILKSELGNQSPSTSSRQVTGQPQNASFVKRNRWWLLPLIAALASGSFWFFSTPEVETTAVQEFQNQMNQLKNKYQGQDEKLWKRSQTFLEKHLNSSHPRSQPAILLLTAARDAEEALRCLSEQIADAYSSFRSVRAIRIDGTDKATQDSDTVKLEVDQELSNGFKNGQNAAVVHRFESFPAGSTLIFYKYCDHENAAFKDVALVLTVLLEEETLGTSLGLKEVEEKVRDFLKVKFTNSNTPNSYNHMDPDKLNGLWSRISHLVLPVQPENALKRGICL

[10] = molecular target: Alpha-bungarotoxin (Bungarus multicinctus) (UniProt P60615); assay: alpha-bungarotoxin binders on microarray, profiling panel, artefact control for SMM control protein annotation, biochemical, small-molecule microarray, Alexa647 label, 635/667 nm fluorescence (AID 1117); conditions: alpha-BTX-A647 binding fluorescence, higher = more signal
Chain of Alpha-bungarotoxin (Bungarus multicinctus) (P60615 whole entry, looked up): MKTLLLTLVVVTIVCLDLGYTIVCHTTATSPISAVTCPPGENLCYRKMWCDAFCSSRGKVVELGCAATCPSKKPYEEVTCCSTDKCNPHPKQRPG

Albumin (Bos taurus) = Albumin (Bos taurus) (UniProt P02769); assay: bovine serum albumin binders on microarray, profiling panel, artefact control for SMM control protein annotation, biochemical, small-molecule microarray, Alexa647 label, 635/667 nm fluorescence (AID 1118); conditions: BSA-A647 binding, fluorescence 635 nm, higher = more signal;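 also: score merges 667 nm emission intensity and signal-to-noise per printed compound spot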
Chain of Albumin (Bos taurus) (P02769 whole entry, looked up): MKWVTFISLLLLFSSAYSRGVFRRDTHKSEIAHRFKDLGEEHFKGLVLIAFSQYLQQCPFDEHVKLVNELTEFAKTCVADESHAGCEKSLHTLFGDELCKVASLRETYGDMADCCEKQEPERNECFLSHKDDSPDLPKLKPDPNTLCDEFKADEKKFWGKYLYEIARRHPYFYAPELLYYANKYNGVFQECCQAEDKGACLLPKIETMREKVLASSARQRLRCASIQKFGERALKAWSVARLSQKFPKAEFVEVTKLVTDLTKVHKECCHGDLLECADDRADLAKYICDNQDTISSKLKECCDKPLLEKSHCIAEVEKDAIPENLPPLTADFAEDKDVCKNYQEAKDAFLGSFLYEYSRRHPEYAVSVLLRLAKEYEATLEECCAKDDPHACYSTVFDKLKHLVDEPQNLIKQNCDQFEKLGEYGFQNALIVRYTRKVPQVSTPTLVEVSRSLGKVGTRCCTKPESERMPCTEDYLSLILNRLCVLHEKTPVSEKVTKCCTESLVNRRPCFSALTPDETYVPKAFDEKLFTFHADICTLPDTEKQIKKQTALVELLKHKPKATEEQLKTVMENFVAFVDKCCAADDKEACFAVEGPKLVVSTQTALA

[11] = small-molecule microarray binders of probe aXIP, primary screen, biochemical, NeuroSMM set, 635/667 nm fluorescence (AID 1119); conditions: higher = more signal, called active from +8 up or from −8 down;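 also: probe is the protein aXip251-270 applied at 1 µg/mL to compound-printed slides; binding of probe to printed compounds measured as 667 nm fluorescence plus signal to noise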
[12] = small-molecule binders of probe aNOTCH3, primary screen, biochemical, small-molecule microarray, 635/667 nm fluorescence (AID 1120); conditions: higher = more signal;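 also: probe is a biotin-tagged antibody raised against NOTCH3 rather than NOTCH3 protein; score merges spot fluorescence near 667 nm with spot signal to noise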
[13] = small-molecule binders of probe aNOTCH2, primary screen, biochemical, small-molecule microarray, 635/667 nm fluorescence (AID 1121); conditions: higher = more signal;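 also: score merges feature fluorescence read at 667 nm with its signal to noise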
[14] = molecular target: Carbonic anhydrase 2 (Homo sapiens) (UniProt P00918); assay: CAII small-molecule binders, profiling panel, biochemical, small-molecule microarray, Alexa647-labelled CAII (AID 1122); conditions: CAII-A647 binding fluorescence, higher = more signal
[15] = COS7 lysate on small-molecule microarray, probe aHis, 635 nm (AID 1123); conditions: COS7 cell lysate, fluorescence, higher = more signal;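 also: z-score combines 667nm fluorescence intensity with signal-to-noise per printed compound spot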
[16] = compound binding in COS7 lysate, probe aLAP1, primary screen, cell lysate, small-molecule microarray (AID 1124); conditions: probe aLAP1, fluorescence, higher = more signal;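 also: lysate comes from COS7 cells expressing LAP1 and is applied at 0.3 µg/mL; score merges spot fluorescence near 667 nm with signal-to-noise over triplicate slides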
Sam68 (KHDRBS1) = assay: Sam68 small-molecule binders, primary screen, biochemical, small-molecule microarray, 635 nm fluorescence (AID 1125); conditions: small-molecule microarray binding, higher = more signal;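 also: score merges 667 nm channel intensity with signal to noise over triplicate slides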
[17] = tested on: Chordin-like protein 2 (CHRDL2); assay: CHRDL2 small-molecule binders, primary screen, biochemical, small-molecule microarray, 635 nm fluorescence (AID 1126); conditions: small-molecule microarray binding, fluorescence 635 nm; higher = more signal;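 also: printed compound slides probed with Chrdl2 protein at 4 µg/mL for 1 h at 4 C; score merges 667 nm emission intensity with signal to noise over three replicate slides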
[18] = molecular target: Concanavalin-A (Canavalia ensiformis) (UniProt P02866); assay: ConA small-molecule binders, primary screen, artefact control for SMM control protein annotation, biochemical, small-molecule microarray, Alexa647 label, 635 nm (AID 1127); conditions: ConA-A647 binding fluorescence, higher = more signal;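 also: z combines 667 nm emission intensity with signal-to-noise across three replicate slides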
Chain of Concanavalin-A (Canavalia ensiformis) (P02866 whole entry, looked up): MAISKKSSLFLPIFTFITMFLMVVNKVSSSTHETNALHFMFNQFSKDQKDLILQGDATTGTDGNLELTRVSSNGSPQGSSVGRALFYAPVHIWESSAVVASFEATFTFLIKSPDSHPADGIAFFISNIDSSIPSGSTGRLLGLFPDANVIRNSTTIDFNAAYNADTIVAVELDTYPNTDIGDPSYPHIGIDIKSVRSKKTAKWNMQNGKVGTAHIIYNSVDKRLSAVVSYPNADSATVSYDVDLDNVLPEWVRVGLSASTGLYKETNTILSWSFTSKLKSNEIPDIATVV

Row | Structure (SMILES) | composite z-score [1] | z-score [2] | composite z-score [3] | composite z-score [4] | composite z-score [5] | composite z-score [6] | composite z-score [7] | composite z-score [8] | composite z-score [9] | composite z-score [10] | composite z-score (Albumin (Bos taurus)) | composite Z-score [11] | composite z-score [12] | composite z-score [13] | composite z-score [14] | composite z-score [15] | composite z-score [16] | composite z-score (Sam68 (KHDRBS1)) | composite z-score [17] | composite z-score [18]
1 | CCOC(=O)C1=CC[C@@H](c2ccccc2)N(S(=O)(=O)c2ccc(C)cc2)[C@H]1c1ccccc1I | 0.77 | -0.839 | 0.316 | 1.82 | 0.944 | -0.0195 | -0.0769 | -0.327 | 0.911 | 1.19 | 0.856 | 0.008 (inactive) | 1.02 | -0.0226 | 0.649 | 0.842 | 0.748 | 0.875 | -0.131 | 1.01
2 | O=C1C[C@@](C(=O)NC2CC2)(c2ccc([N+](=O)[O-])cc2)[C@@H](c2ccc(CO)cc2)N1C1CCCCC1 | 1.44 | -2.02 | 0.257 | 0.522 | 0.435 | -0.1 | 0.149 | -0.292 | 1.43 | 0.538 | 0.535 | 0.002 (inactive) | 0.11 | -0.0995 | 0.512 | 2.7 | 0.0901 | 1.28 | 0.43 | 0.704
3 | O=C1O[C@@H](c2ccccc2)[C@@H](c2ccccc2)N2[C@@H](c3ccc(OCCO)cc3)[C@]3(C(=O)Nc4ccc(C#CC5(O)CCCCCC5)cc43)[C@@H](C(=O)Nc3nc4ccccc4s3)[C@H]12 | 1.44 | -2.29 | 0.755 | 1.6 | 0.646 | 0.0775 | 0.156 | 0.516 | 1.34 | 1.41 | 0.691 | -0.144 (inactive) | 0.0169 | -0.0664 | 0.608 | 2.31 | 0.36 | 1.29 | 0.583 | 1.01
4 | O=C1O[C@@H](c2ccccc2)[C@@H](c2ccccc2)N2[C@@H](c3ccc(OCCO)cc3)[C@]3(C(=O)Nc4ccc(C#CC5(O)CCCCCC5)cc43)[C@@H](C(=O)O)[C@H]12 | 0.349 | -0.687 | 0.109 | 1.29 | 1.03 | -0.0495 | 0.0902 | -0.0047 | 0.835 | 0.987 | 0.572 | -0.014 (inactive) | 0.0745 | -0.0725 | 0.685 | 0.969 | 0.58 | 1.34 | -0.458 | 0.994
5 | CO[C@H]1O[C@H](CO)[C@@H](OC(=O)Nc2ccccc2)[C@H](OC(=O)Nc2ccccc2)[C@H]1OC(=O)Nc1ccccc1 | 1.5 | -2.73 | -0.0522 | 1.34 | -0.12 | 0.0519 | -0.0709 | -0.273 | 1.75 | 1.05 | 0.729 | -0.375 (inactive) | -0.0918 | -0.0567 | 0.521 | 2.45 | 0.373 | 1.3 | -0.0958 | 1.15
6 | Cc1ccc(N2C(=O)c3ccccc3[C@](C)(C(=O)NCCCN(C)C)[C@@H]2c2ccc(CO)cc2)nc1 | 0.571 | -0.199 | -1.05 | -0.213 | -0.338 | -0.148 | -0.138 | -0.348 | -0.312 | 0.149 | 0.656 | -0.392 (inactive) | -0.0984 | -0.13 | 0.281 | 0.93 | -0.728 | 0.276 | -1.19 | 0.0368
